Here are results for 37 molecules from PubChem BioAssay (NCI).

A short description of test [1]: NCI Yeast Anticancer Drug Screen. Data for the rad50 strain (AID 155).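 Also: 0% = growth of vehicle-only cultures of the same strain.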 The settings on record: S. cerevisiae rad50 strain growth inhibition; at 50.0 µM; active compounds read high. Summed up:
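Growth of the mutant yeast was measured after compound exposure and referenced to vehicle-treated cultures.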

Test [2] is described as follows: NCI Yeast Anticancer Drug Screen. Data for the mec2-1 strain (AID 157). The conditions noted are these: S. cerevisiae mec2-1 strain, at 50.0 µM, active compounds read high. The procedure, abridged:
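Cells of the genetically defined mec2-1 yeast strain are incubated with test compound. Inhibition of growth is calculated against vehicle-treated controls.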

Test [3] in a line: NCI Yeast Anticancer Drug Screen. Data for the sgs1 mgt1 strain (AID 161).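 Also: 0% = growth of cultures given vehicle only.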 The conditions noted are these: S. cerevisiae sgs1 mgt1 strain, at 50.0 µM, active compounds read high. Summed up:
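Genetically altered yeast, compound exposure, growth inhibition relative to vehicle.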

Test [4] in a line: NCI Yeast Anticancer Drug Screen. Data for the cln2 rad14 strain (AID 165).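 Also: 0% = growth equal to vehicle treated cultures.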 The conditions noted are these: S. cerevisiae cln2 rad14 strain, at 50.0 µM, active compounds read high. The procedure, abridged: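 The screen exposed genetically defined yeast (cln2 rad14) to test compounds and scored growth inhibition relative to vehicle-treated controls.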
A short description of test [5]: NCI Yeast Anticancer Drug Screen. Data for the bub3 strain (AID 167). The settings on record: S. cerevisiae bub3 mutant strain, at 50.0 µM, active compounds read high. Summed up: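 Whole-cell yeast assay. The mutant strain was incubated with compounds, and growth inhibition was determined by comparison with vehicle-treated cells.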
Test [6] can be described thus: NCI Yeast Anticancer Drug Screen. Data for the mlh1 rad18 strain (AID 175). The settings on record: S. cerevisiae mlh1 rad18 strain growth inhibition; at 50.0 µM; active compounds read high. Summed up:
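Compound-treated yeast growth, normalised to vehicle controls. Strain bears defined DNA repair mutations.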

The panel holds about 79,000 compounds, 15% with a hit somewhere; the sample as a whole holds those more often. A number with no mark means an inactive call. Activity calls are given as the source filed them. Rule as the data show it: active = growth inhibition above about 70%; inactive = the rest.

As to `CN1CC2=C(NC(=S)NC2c2ccccc2)/C(=C/c2ccccc2)C1` (configuration not stated), the growth inhibition in test [1] was -14.5%; in test [2], -8.75%; in test [3], 5.65%; in test [4], 6.8%; in test [5], 22.4%; in test [6], -13.2%.
As for `COc1ccc2c(c1)C13CCCC(C)(C(=O)NC1)C3CC2` (configuration not stated), the growth inhibition in test [1] is -0.15%; in test [2] it was -17.6%; in test [3] it was -16.3%; in test [4] it was 9%; in test [5], 2.35%; in test [6], -11.7%.
In the case of `CCOC(=O)C(C(=O)OCC)n1c(=O)c2c(ncn2C)n(C)c1=O`, the growth inhibition in test [1] is 13.2%; in test [2] it was -0.55%; in test [3], -16.8%; in test [4], 16.1%; in test [5], 13%; in test [6], 10.3%.
As to `N#CCCN(CCC#N)c1ccc(/C=C2\N=C(c3cc([N+](=O)[O-])ccc3Cl)N(S(=O)(=O)c3ccccc3)C2=O)cc1`, the growth inhibition in test [1] was 23.2%; in test [2], 16.3%; in test [3], 3.5%; in test [4], -47.4%; in test [5] it was -1.35%; in test [6] it was 28.1%.
As for `CN(C)CCCNc1ccc([N+](=O)[O-])c2nc3ccccc3c(N)c12`, the growth inhibition in test [1] was -2.1%; in test [2], -64.7%; in test [3], 6.45%; in test [4] it was -0.5%; in test [5], -11.4%; in test [6], 65.6%.
Regarding `CN1CCCC(C(=O)O)(c2ccccc2)CC1` (configuration not stated), the growth inhibition was -17.3% in test [1]; -5.95% in test [2]; -19.2% in test [3]; -35.2% in test [4]; -14.7% in test [5]; -24.1% in test [6].
Take `CCCCSCCO`: the growth inhibition in test [1] is -0.65%; in test [2], -0.2%; in test [3], -4%; in test [4] it was -12.4%; in test [5], -4.4%; in test [6], 0.7%.
In the case of `CC1=CC=CNC1(N)Br` (configuration not stated), the growth inhibition was 3.7% in test [1]; 4% in test [2]; 15.8% in test [3]; 19.4% in test [4]; 7.55% in test [5]; -4.9% in test [6].
Regarding `CCOCCOCCOC(C)Oc1ccc(Cl)cc1` (configuration not stated), the growth inhibition in test [1] was 4.05%; in test [2], 8.4%; in test [3], -9.05%; in test [4], 10.7%; in test [5] it was 6.15%; in test [6], 9.55%.
As for `CC(=O)c1cccc(N)c1`, the growth inhibition in test [1] is -26.9%; in test [2], -5.75%; in test [3] it was -20.4%; in test [4], -23.3%; in test [5] it was -15.8%; in test [6] it was 3.1%.
For the molecule `Cc1cc(N(CCCOS(C)(=O)=O)CCCOS(C)(=O)=O)ccc1C=Nc1cc(Cl)c(O)c(Cl)c1`, the growth inhibition is 31.7% in test [1]; 21.4% in test [2]; 62.8% in test [3]; 8.65% in test [4]; 34.7% in test [5]; 54.5% in test [6].
For `CC(C)(Cc1ccccc1)C(=C=C=C=C(c1ccccc1)C(C)(C)Cc1ccccc1)c1ccccc1`, the growth inhibition in test [1] was -14.8%; in test [2] it was -3.7%; in test [3], -32.2%; in test [4], 5.9%; in test [5] it was 2.95%; in test [6], -15.7%.
With `CC(=O)OCC1OC(n2cnc(C(N)=S)c2N)C(OC(C)=O)C1OC(C)=O` (configuration not stated), the growth inhibition was 2.3% in test [1]; 15.8% in test [2]; 11.4% in test [3]; -10.4% in test [4]; -2.35% in test [5]; 21.2% in test [6].
In the case of `COc1ccc(-n2c(C)nc3c(cnn3CN3CCCCC3)c2=O)cc1`, the growth inhibition in test [1] is 4%; in test [2] it was -0.95%; in test [3], -1.25%; in test [4], -4.05%; in test [5], 8.75%; in test [6], 13.5%.
`CCCCCCCCC1CC(=O)OC1=O` (configuration not stated): the growth inhibition in test [1] was 0.05%; in test [2] it was 0.55%; in test [3], -0.65%; in test [4], 7.05%; in test [5], -1.55%; in test [6] it was -2.35%.
For `CC(N)C(=O)NC(C(=O)NC1C(O)OC(CO)C(O)C1O)C(C)C` (configuration not stated), the growth inhibition in test [1] was 6.1%; in test [2], -17.2%; in test [3], -17.4%; in test [4], 7.95%; in test [5], 7.1%; in test [6], -5.75%.
`COc1ccc(N=Cc2cc(Cl)cc(Cl)c2OC(=O)c2ccccc2)cc1`: the growth inhibition in test [1] was -10.6%; in test [2], -31.1%; in test [3], 8.55%; in test [4] it was 0.65%; in test [5] it was -13.6%; in test [6] it was -19.2%.
For `CC(NC(=O)C(=O)c1ccccc1)c1ccccc1` (configuration not stated), the growth inhibition in test [1] is 10.4%; in test [2], -2.95%; in test [3] it was -13.6%; in test [4], 20.1%; in test [5], 27.4%; in test [6], -12.2%.
With `C=C1C(=O)OC2C1CCC(C)=C1C(=O)C=C(C)C12` (configuration not stated), the growth inhibition in test [1] was -24.3%; in test [2], -12.5%; in test [3], -6.6%; in test [4], 13.2%; in test [5], -13.9%; in test [6] it was -16.2%.
As to `CCCCOC(=O)c1ccc(NC(=O)Nc2c(C)cccc2C)cc1`, the growth inhibition was -0.65% in test [1]; -4.4% in test [2]; 27.3% in test [3]; -6.2% in test [4]; 30.9% in test [5]; 25% in test [6].
For the molecule `O=c1oc2cc(O)ccc2cc1-c1nc2ccccc2o1`, the growth inhibition in test [1] was -2.1%; in test [2] it was -10.8%; in test [3], -31.2%; in test [4], 14.1%; in test [5], 2.75%; in test [6], -4.1%.
In the case of `Nc1ccc(Cn2cnc3c(=O)[nH]cnc32)cc1`, the growth inhibition in test [1] was -11.7%; in test [2] it was -6.45%; in test [3], 7.7%; in test [4], -45.9%; in test [5], 6.85%; in test [6], -5.4%.
Take `CC(=O)N1C(Nc2nccs2)CCN1c1ccccc1` (configuration not stated): the growth inhibition in test [1] was -43.8%; in test [2] it was -64.5%; in test [3], -21%; in test [4], 3.1%; in test [5], -6.75%; in test [6] it was -34.2%.
For the molecule `CCC(=O)Cc1ccc(OC)c(OC)c1`, the growth inhibition was -0.3% in test [1]; -3.5% in test [2]; 19.6% in test [3]; 7.3% in test [4]; 9.35% in test [5]; 2.5% in test [6].
For `O=C1c2ccccc2C(=O)N1CCCSc1ccccc1`, the growth inhibition in test [1] is -10.2%; in test [2], -12.7%; in test [3] it was -21.9%; in test [4] it was -15.6%; in test [5] it was -32.4%; in test [6], -33.9%.
Take `O=C1c2cccc3cc([N+](=O)[O-])cc(c23)C(=O)N1CCNCCNCCNCCN1C(=O)c2cccc3cc([N+](=O)[O-])cc(c23)C1=O`: the growth inhibition was 86% (active) in test [1]; 89% (active) in test [2]; 89.3% (active) in test [3]; 90.2% (active) in test [4]; 89.2% (active) in test [5]; 90.9% (active) in test [6].
`Nc1ccc(C(=O)O)c(N)c1`: the growth inhibition in test [1] was -4.35%; in test [2], 1.45%; in test [3], -14.1%; in test [4] it was -40.3%; in test [5], -22.5%; in test [6], -1.1%.
As to `CCCCCCCCn1c(N)c(C#N)cnc1=S`, the growth inhibition in test [1] was -27.9%; in test [2], 9.65%; in test [3], -3.45%; in test [4], -20.2%; in test [5] it was 12%; in test [6], 1.2%.
Regarding `CC1=NN(c2ccccc2C)C(=O)C1`, the growth inhibition in test [1] was 2.05%; in test [2] it was -27.8%; in test [3], -5.1%; in test [4], -2.6%; in test [5], -27.9%; in test [6], 8.1%.
Consider `COc1ccc(N2N=NCC2c2ccccc2[N+](=O)[O-])cc1` (configuration not stated), for which the growth inhibition in test [1] was -10.6%; in test [2], -11.9%; in test [3] it was 14.2%; in test [4], -37.4%; in test [5], 13.6%; in test [6], 20.4%.
As for `O=[N+]([O-])c1cccc(NSNc2cccc([N+](=O)[O-])c2)c1`, the growth inhibition in test [1] is 18.1%; in test [2] it was 23.9%; in test [3] it was 25.6%; in test [4], 23.1%; in test [5] it was 6.45%; in test [6], 11%.
On to `O=C1c2ccccc2C(=O)N1c1cccc([N+](=O)[O-])c1`, for which the growth inhibition was 0.5% in test [1]; 15.9% in test [2]; 16.4% in test [3]; -44.6% in test [4]; 26.4% in test [5]; 7.05% in test [6].
Take `C=CCNC(=S)NCc1cccc2ccccc12`: the growth inhibition was -3.45% in test [1]; 36.3% in test [2]; 34.1% in test [3]; -28.1% in test [4]; 32.4% in test [5]; 21.1% in test [6].
Take `O=[N+]([O-])c1ccc2[nH]c(=S)n(/C=C(/c3ccccc3)S(=O)Cc3ccccc3)c2c1` (configuration not stated): the growth inhibition in test [1] is -2.45%; in test [2] it was -22.6%; in test [3], -18.7%; in test [4], -3.15%; in test [5], -12%; in test [6], -5.15%.
With `COc1c(O)c(/C=C/C(=O)NN)cc2ccoc12`, the growth inhibition in test [1] is -4.75%; in test [2], -10.3%; in test [3] it was -25.1%; in test [4], -16.5%; in test [5], 15.8%; in test [6] it was -23.9%.
With `Fc1cccc(C2ON=C(c3ccccc3)N2C23CC4CC(CC(C4)C2)C3)c1` (configuration not stated), the growth inhibition in test [1] is 4.9%; in test [2], -1.85%; in test [3] it was 6.1%; in test [4], 36.8%; in test [5], -8.35%; in test [6], 33.9%.
Consider `O=C1c2ccccc2N2Oc3ccccc3C12c1ccccc1` (configuration not stated), for which the growth inhibition was -3.45% in test [1]; -13.2% in test [2]; -16% in test [3]; 0.55% in test [4]; -21.2% in test [5]; 18.8% in test [6].
